Compounds without any hit were thinned out: in the full panel of roughly 79,000, 15% have a hit. A number with no mark means an inactive call. Calls of active or inactive are those of the source. No stated cut-off is given here; in the data, active means growth inhibition above about 70%; inactive means the rest.
Assay: NCI Yeast Anticancer Drug Screen. Data for the sgs1 mgt1 strain (AID 161);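 further: 0% = growth of cultures given vehicle only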
Conditions: S. cerevisiae sgs1 mgt1 strain, active compounds read high
Experimental: Growth inhibition of yeast strains with defined genetic alterations is measured as a screen for potential anti-cancer activity. Selected strains with alterations in DNA damage repair or cell cycle control were exposed to compounds and growth inhibition was measured relative to vehicle treated controls. The strain used in this assay is sgs1 mgt1

[1] = at 5.0 µM (retest, dose inferred, filed as 0.5)
[2] = at 50.0 µM (retest, dose inferred, filed as 5.0)

SMILES | growth inhibition [1] | growth inhibition [2] | growth inhibition (at 50.0 µM)
CC(=O)c1ccc(NCN2C(=O)c3ccccc3C2=O)cc1 | 7% | 25% | –
N=c1oc2ccccc2cc1-c1nc2ccccc2[nH]1 | 13% | 62% | 47.8%
O=c1[nH]cc(F)c(=O)[nH]1 | 53% | 95% (active) | 49.6%
OC(c1ccc(Br)cc1)(c1cccs1)C1CC1 (stereo not given) | -7% | 99% (active) | –
O=C(Cc1ccccc1)c1ccc(O)cc1 | 1% | 88% (active) | 94.2% (active)
CCOC(=O)/C(O)=C(/C=N/C(=S)Nc1c(CC)cccc1CC)C(=O)OCC | -4% | 10% | 51.3%
O=Cc1ccccc1B(O)O | -25% | 95% (active) | 98.9% (active)
CC1C=CN(N(C)C)C2=C1C(=O)c1cnccc1C2=O (stereo not given) | 48% | 86% (active) | 89.7% (active)
CN(NC(=O)/C(=C/C=C/c1ccccc1)NC(=O)c1ccccc1)C1=C(Cl)C(=O)[N+](c2ccccc2)=CC1 | -6% | 8% | 79.8% (active)
O=C1C=CC(=Nc2ccc3c(c2)Cc2cc(Cl)ccc2-3)O1 | 49% | 100% (active) | 99.5% (active)
C[Si](C)(C)Cc1ccccc1C(=O)O | 9% | 38% | 97.4% (active)
O=C(Nc1ccn(C2CC(O)C(COC(c3ccccc3)(c3ccccc3)c3ccccc3)O2)c(=O)n1)c1ccccc1 (stereo not given) | 50% | 94% (active) | 37.6%
CCCCCC/C(C)=N/Nc1ccc([N+](=O)[O-])cc1[N+](=O)[O-] | 3% | 15% | -5.7%
CCSc1c2ccccc2c(-c2nc(F)nc(F)n2)n1CCc1ccccc1 | -15% | 70% (active) | 87.7% (active)
